Source: PubChem BioAssay (Tox21)
Several values for one entry are separate records, joined by “and”; a condition that tells them apart may be missing. Equal entries are not always repeated. Inconclusive results are not listed. Where a call stands in place of a potency, no number is given. Some compounds were tested as several samples or in several runs, with calls that do not always agree. Activity calls are given as the source filed them. The call rests on the fitted dose curve; in most records, active means well fitted cell-killing curve with a large enough effect in the repeat runs; inconclusive means weak or mixed curves; inactive means no such curve, though single readings can be large or run the other way.

Test: qHTS assay to identify small molecule antagonists of the peroxisome proliferator-activated receptor delta (PPARd) signaling pathway - cell viability counter screen (AID 743213); further: nearly all actives have a fitted effect of over 50% in size
Conditions: PPARd-bla HEK293H viability, CellTiter-Glo luminescence, 17 h; series mostly up to 62 µM
Excerpt: U.S. Tox21 Program National Center for Advancing Translational Sciences [NCATS] NIH Chemical Genomics Center [NCGC] U.S. Environmental Protection Agency [EPA] National Institutes of Environmental Health Sciences [NIEHS] National Toxicology Program [NTP] U.S. Food and Drug Administration [FDA] Tox21 Assay Overview: The peroxisome proliferator-activated receptors (PPARs) are lipid-activated transcription factors of the nuclear receptor superfamily with three distinct subtypes namely PPAR alpha, PPAR delta (PPARd) and PPAR gamma. All these subtypes heterodimerizes with Retinoid X receptor (RXR) and have different physiological functions. […] To identify the compounds that inhibit PPAR-delta signaling, GeneBLAzer PPAR delta UAS-bla HEK293H cell line (Invitrogen, Carlsbad, CA, USA) containing a beta-lactamase reporter gene under the control of an Upstream Activator Sequence (UAS) was used to screen the Tox21 compound library. The cytotoxicity of the Tox21 compound library against the PPARd-bla cell line was tested in parallel by measuring the cell viability using CellTiter-Glo assay (Promega, Madison, WI) in the same wells.
Tox21 Assay Protocol Summary: PPARd-bla cells were dispensed at 3000 cells/5uL/well in 1536-well black wall/clear bottom plates using a Multidrop Combi (Thermo Fisher Scientific, Waltham, MA) dispenser. After the assay plates were incubated at 37 C and 5% CO2 for 5 h, 23 nL of compounds dissolved in DMSO, positive controls or DMSO only was transferred to the assay plate by a Pintool station (Kalypsys, San Diego, CA), followed by addition of 1ul L165041 (300 nM, final concentration in the wells). The assay plates were incubated at 37 C for 17 h, and then 1 uL of LiveBLAzerTM B/G FRET substrate was added using a Bioraptr Flying Reagent Dispenser (FRD) workstation (Beckman Coulter, Indianapolis, IN, USA). The assay plates were incubated at room temperature for 2 h and fluorescence intensity was measured by an Envision plate reader (PerkinElmer, Shelton, CT). For cell viability readout that measures cytotoxicity, 3 ul/well of CellTiter-Glo reagent was added into the assay plates using a Bioraptr FRD. After 30 min incubation at room temperature, the luminescence intensity in the plates was measured using a ViewLux plate reader (PerkinElmer).
Potency means the concentration at half of the fitted maximal effect.

SMILES	Potency
C[C@@]12C(=O)OC(=O)[C@]1(C)C1CCC2O1	8.41 µM (active)
O=C1NC2CCCCN2C12CCN(CCCN1c3ccccc3CCc3ccc(Cl)cc31)CC2 (stereo not given)	26.6 µM (active)
O=C(c1ccccc1)c1cc(Cl)ccc1O	inactive
O=C(O)CCCCCCC(=O)O	inactive
C=C(C)C(=O)OCCC[Si](Cl)(Cl)Cl	inactive
O=C(O)CC(=O)O	inactive
Cc1c(-c2ccc(O)cc2)n(Cc2ccc(OCCN3CCCCCC3)cc2)c2ccc(O)cc12	26.6 µM (active)
CCCSS/C(CCO)=C(\C)N(C=O)Cc1cnc(C)nc1N	inactive
Oc1c(Br)cc(Br)c2cccnc12	3.35 µM (active)
COCC(=O)O[C@]1(CCN(C)CCCc2nc3ccccc3[nH]2)CCc2cc(F)ccc2[C@@H]1C(C)C	16.8 µM (active)
C1CC(COCC2CO2)CCC1COCC1CO1 (stereo not given)	inactive
Cc1ccc2ccc3cccc4ccc1c2c34	inactive
CCCCCCCC/C=C\CCCCCCCC(=O)N(C)CC(=O)O	12.3 µM (active)
CSc1ccc2c(c1)N(CCC1CCCCN1C)c1ccccc1S2 (stereo not given)	21.8 µM (active) and 13.3 µM (active)
O=C1OC(OC(=O)c2cccnc2Nc2cccc(C(F)(F)F)c2)c2ccccc21 (stereo not given)	inactive
CCN(CC)c1ccc(N)cc1	31.7 µM (active)
CC(C)=C1CC[C@@H](C)CC1=O	inactive
CCCCCCCCCCCCOC(=O)c1cc(O)c(O)c(O)c1	34.5 µM (active) and 54.9 µM (active)
O=C(Nc1ccc(Cl)c(Cl)c1)c1cc(Cl)cc(Cl)c1O	11 µM (active)
Clc1ccc(C(Cn2ccnc2)OCc2ccsc2Cl)c(Cl)c1 (stereo not given)	inactive

SMILES	Potency
COc1cc(C=C2CCC/C(=C\c3ccc(O)c(OC)c3)C2=O)ccc1O	33.5 µM (active)
CNCC[C@H](Oc1cccc2ccccc12)c1cccs1	5.31 µM (active)
NC(=O)C(=O)N/N=C/c1ccc([N+](=O)[O-])o1	inactive
O[C@@H](c1cc(C(F)(F)F)nc2c(C(F)(F)F)cccc12)[C@H]1CCCCN1	8.41 µM (active)
CCCCCCCOC(=O)c1ccc(O)cc1	inactive and 34.7 µM (active)
Oc1ccc(-c2ccc(O)cc2)cc1	inactive
Nc1ccc2cc3ccc(N)cc3nc2c1	inactive
CCCOc1sc(C(=O)N2CCC(c3cc(CN)ccc3F)CC2)c(C)c1Br	17.9 µM (active)
CN1[C@@H]2CC[C@@H]1CC(OC(=O)C(CO)c1ccccc1)C2 (stereo not given in full)	inactive
CCc1cccc(C)c1	inactive
CC(O)C#CC(C)O (stereo not given)	inactive
CCCN(CCc1cccs1)[C@H]1CCc2c(O)cccc2C1	inactive
c1cc2c3c(c1)ccc1cccc(c13)C2	inactive
CNC(=O)c1cc(Oc2ccc(NC(=O)Nc3ccc(Cl)c(C(F)(F)F)c3)cc2)ccn1	10.6 µM (active)
C[C@H]1O[C@@H](O[C@H]2[C@@H](O)C[C@H](O[C@H]3[C@@H](O)C[C@H](O[C@H]4CC[C@@]5(C)[C@H](CC[C@@H]6[C@@H]5C[C@@H](O)[C@]5(C)[C@@H](C7=CC(=O)OC7)CC[C@]65O)C4)O[C@@H]3C)O[C@@H]2C)C[C@H](O)[C@@H]1O	24.6 nM (active) and 13.6 nM (active)
CC(NCCC(c1ccccc1)c1ccccc1)c1ccccc1 (stereo not given)	8.41 µM (active)
Cc1cccc(Br)c1	inactive
O=C1c2c(O)ccc(O)c2C(=O)c2c(NCCNCCO)ccc(NCCNCCO)c21	inactive
Clc1ccccc1CN1CCc2sccc2C1	inactive
Cn1cnc2ncnc(N)c21	inactive
